Data on 24 compounds can be found in PubChem BioAssay (Tox21).

Assay [1] can be described thus: qHTS assay to identify small molecule antagonists of the thyroid receptor (TR) signaling pathway - cell viability counter screen (AID 743064). Note: nearly all actives have a fitted effect of over 50% in size. Note: potency is the fitted concentration of half-maximal effect. The gist of the method: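 Rat GH3 pituitary tumor cells stably expressing two TR response elements driving luciferase were plated, rested 4 h, then dosed with library compounds and T3 (1 nM final). After 23.5 h at 37 °C, CellTiter-Fluor was added for 30 min and fluorescence recorded.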
Background: Quantitative high-throughput screening tests each substance at several concentrations.

Assay [2] in a line: qHTS assay to identify small molecule antagonists of the thyroid receptor (TR) signaling pathway (AID 743065). Note: series mostly up to about 70 µM; nearly all actives have a fitted effect of over 55% in size. Put shortly:
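GH3.TRE-Luc rat pituitary cells (two TREs driving luciferase) were dosed with compound, then stimulated with 1 nM T3 (final) for 23.5 h at 37 C. ONE-Glo luminescence was the read-out, with CellTiter-Fluor fluorescence as the cytotoxicity counter-screen.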

Assay [3] relates to thyroid hormone receptor (rat, GH3 cells). Briefly: qHTS assay to identify small molecule agonists of the thyroid receptor (TR) signaling pathway (AID 743066; calls by dose curve).
The target in assay [4] is Estrogen receptor (Homo sapiens) (UniProt P03372). Put plainly: qHTS assay to identify small molecule antagonists of the estrogen receptor alpha (ER-alpha) signaling pathway (AID 743069; active = well fitted curve in the direction sought with a large enough effect in the signal ratio in the repeat runs, not every such curve was filed as active; the % refers to the signal ratio). The gist of the method: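 Reporter cells (ER-alpha-bla, HEK293 background) are conditioned overnight in stripped-serum medium (2% charcoal-stripped FBS). Compound and 17beta-estradiol exposure runs 18 hr at 37C, 5% CO2.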
Estrogen receptor (Homo sapiens), sequence (P03372 whole entry, looked up): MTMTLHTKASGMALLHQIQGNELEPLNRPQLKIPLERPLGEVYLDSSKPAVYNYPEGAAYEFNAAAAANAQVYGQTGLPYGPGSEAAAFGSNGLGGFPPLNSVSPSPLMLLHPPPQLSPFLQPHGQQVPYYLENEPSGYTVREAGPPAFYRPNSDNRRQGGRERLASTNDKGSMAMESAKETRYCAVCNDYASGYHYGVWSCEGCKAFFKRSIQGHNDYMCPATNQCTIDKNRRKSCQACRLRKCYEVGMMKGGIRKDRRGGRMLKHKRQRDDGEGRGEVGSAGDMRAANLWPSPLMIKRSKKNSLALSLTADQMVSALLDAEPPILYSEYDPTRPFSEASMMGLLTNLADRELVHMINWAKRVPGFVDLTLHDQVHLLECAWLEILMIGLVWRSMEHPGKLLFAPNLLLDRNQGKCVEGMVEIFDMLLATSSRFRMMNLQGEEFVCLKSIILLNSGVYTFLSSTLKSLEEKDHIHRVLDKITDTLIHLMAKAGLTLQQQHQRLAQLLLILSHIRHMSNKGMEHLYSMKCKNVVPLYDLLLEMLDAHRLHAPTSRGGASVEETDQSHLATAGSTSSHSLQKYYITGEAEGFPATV

Assay [5] in a line: qHTS assay to identify small molecule antagonists of the estrogen receptor alpha (ER-alpha) signaling pathway - cell viability counter screen (AID 743074; calls by dose curve;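 note: HEK293 cells carrying ER-alpha-UAS-bla reporter stimulated with 17beta-estradiol; nearly all actives have a fitted effect of over 45% in size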).
Assay [6] addresses Estrogen receptor (Homo sapiens) (UniProt P03372). Briefly: qHTS assay to identify small molecule agonists of the estrogen receptor alpha (ER-alpha) signaling pathway (AID 743075; calls by dose curve;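 note: HEK293 GripTite cells with ER-alpha and UAS-driven beta-lactamase reporter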).
For assay [7] the target is unchanged. Put plainly: qHTS assay to identify small molecule agonists of the estrogen receptor alpha (ER-alpha) signaling pathway using the BG1 cell line (AID 743079). Note: nearly all actives have a fitted effect of over 20% in size. Note: potency is the fitted concentration of half-maximal effect.
A short description of assay [8]: qHTS assay to identify small molecule antagonists of the estrogen receptor alpha (ER-alpha) signaling pathway using the BG1 cell line (AID 743080; calls by dose curve;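 note: BG1 cells stimulated with 17beta-estradiol alongside compound; series mostly up to about 70 µM; nearly all actives have a fitted effect of over 25% in size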). The gist of the method: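 Seeding, 24 h rest, compound transfer from DMSO, 17beta-estradiol addition, 21.5 h incubation, CellTiter-Fluor (30 min, 37 C), then ONE-Glo (30 min, room temperature): this sequence was run on BG1-Luc-4E2 reporter cells.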

A short description of assay [9]: qHTS assay to identify small molecule antagonists of the estrogen receptor alpha (ER-alpha) signaling pathway using the BG1 cell line - cell viability counter screen (AID 743081).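 Note: compound given together with 17beta-estradiol as the ER stimulus; nearly all actives have a fitted effect of over 45% in size.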 Note: potency is the fitted concentration of half-maximal effect.
Another assay deals with Aromatase (Homo sapiens) (UniProt P11511). Briefly: qHTS assay to identify aromatase inhibitors (AID 743083). Note: series mostly up to about 70 µM; nearly all actives have a fitted effect of over 55% in size.
Aromatase (Homo sapiens), sequence (P11511 whole entry, looked up): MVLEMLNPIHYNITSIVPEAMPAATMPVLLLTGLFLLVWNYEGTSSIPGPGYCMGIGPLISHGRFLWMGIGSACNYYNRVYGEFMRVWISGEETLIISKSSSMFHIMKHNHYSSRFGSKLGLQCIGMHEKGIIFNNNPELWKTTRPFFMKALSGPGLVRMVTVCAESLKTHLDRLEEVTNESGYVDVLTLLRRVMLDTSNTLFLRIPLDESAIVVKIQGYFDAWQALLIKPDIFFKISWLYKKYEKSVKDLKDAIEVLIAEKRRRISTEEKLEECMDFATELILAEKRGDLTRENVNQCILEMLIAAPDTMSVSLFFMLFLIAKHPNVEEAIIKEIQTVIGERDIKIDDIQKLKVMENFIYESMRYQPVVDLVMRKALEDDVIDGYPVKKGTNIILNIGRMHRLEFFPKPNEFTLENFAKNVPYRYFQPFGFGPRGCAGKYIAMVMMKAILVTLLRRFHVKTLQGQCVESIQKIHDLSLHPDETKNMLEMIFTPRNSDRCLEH

Where “and” joins values, the source holds several entries; their conditions need not be identical. Identical values can stand only once. Results filed as inconclusive are left out. Some compounds were tested as several samples or in several runs, with calls that do not always agree. Calls of active or inactive are those of the source. Unless noted, calls come from the whole dose curve; as a rule, active = well fitted curve in the direction sought with a large enough effect in the repeat runs; inconclusive = weak or mixed curves; inactive = no such curve, though single readings can be large; an effect the other way counts as inactive or inconclusive.

As for `Nc1c(S(=O)(=O)O)cc(Br)c2c1C(=O)c1ccccc1C2=O`, the Potency result in [1] was “inactive and 61.1 µM (active)”; in [9], 27.3 µM (active). The Potency result in assay [2], in assay [4], in [5], in [6], in [7] and in assay [8] was “inactive” in each case. The Potency result with Aromatase (Homo sapiens) was “inactive”. Besides, in [3], the compound was called inactive.
For the compound `CCCCCCCCCC(=O)O`, the Potency result (in assay [1]; in [2]; in assay [5]; in assay [9]; with Aromatase (Homo sapiens)) was “inactive” in each case. Also, the compound was classed as inactive in assay [3].
On to `Oc1ccc2ccccc2c1N=Nc1ccccc1`, for which the Potency result was “inactive and 54.5 µM (active)” in assay [1]; 19.3 µM (active) and 30.6 µM (active) in [7]; “inactive and 34.4 µM (active)” in assay [9]. The Potency result (in assay [2]; in [4]; in assay [5]; in assay [6]; in the assay with Aromatase (Homo sapiens)) was “inactive” each time. Also, the call in assay [3] was inactive.
`CCCCOCCO`: the Potency entry in assay [1], in assay [2], in [4], in [5], in assay [6] and in [7] was “inactive” in each case. For the same compound, the Potency result (in assay [8]; in [9]; in the assay with Aromatase (Homo sapiens)) was “inactive” in each case. In addition, the outcome in assay [3] was inactive.
`CC(C)(CO)COC(=O)C(C)(C)CO`: the Potency result in assay [1], in assay [2], in assay [4], in assay [5], in assay [6] and in assay [7] was “inactive” each time. Further, the Potency result (in [8]; in assay [9]; with Aromatase (Homo sapiens)) was “inactive” throughout. In assay [3], the compound was classed as inactive.
As for `Clc1cc(Cl)c(Cl)cc1Cl`, the Potency entry in [1], in assay [2], in [4], in [5], in assay [6] and in [8] was “inactive” throughout. Also, the Potency result (in assay [9]; with Aromatase (Homo sapiens)) was “inactive” in each case. Also, the compound was classed as inactive in assay [3]. For the same compound, in assay [7], the Potency was 62.1 µM (active) and inactive.
Turning to `COCC(C)O` (configuration not stated), the Potency entry in [1], in [2], in [4], in assay [5], in [6] and in [8] was “inactive” each time. In addition, the Potency entry (in assay [9]; with Aromatase (Homo sapiens)) was “inactive” in each case. Moreover, in assay [3], the compound was classed as inactive. In assay [7], the Potency result was “inactive and 61.1 µM (active)”.
As for `O=C(Cl)c1c(Cl)c(Cl)c(C(=O)Cl)c(Cl)c1Cl`, the Potency entry in assay [1], in [2], in assay [4], in assay [5], in assay [6] and in [7] was “inactive” each time. Besides, the Potency entry (in [8]; in [9]; in the assay with Aromatase (Homo sapiens)) was “inactive” in each case. Also, the compound was called inactive in [3].
With `CCCCC(CC)COC(=O)CCCCCCCC(=O)OCC(CC)CCCC` (configuration not stated), the Potency entry in [1], in assay [2], in [5] and in assay [9] was “inactive” each time. For the same compound, the outcome in assay [3] was inactive.
Turning to `CC1(C)O[C@@H]2C[C@H]3[C@@H]4C[C@H](F)C5=CC(=O)CC[C@]5(C)[C@H]4[C@@H](O)C[C@]3(C)[C@]2(C(=O)CO)O1`, the Potency result (in assay [1]; in assay [2]; in [5]; in assay [7]; in [9]; with Aromatase (Homo sapiens)) was “inactive” each time. Also, in assay [3], the outcome was inactive.
As for `Nc1cc(-c2ccncc2)c[nH]c1=O`, the Potency entry in assay [1], in assay [2], in assay [4], in [5], in assay [6] and in assay [7] was “inactive” throughout. Besides, the Potency result (in [8]; in assay [9]; in the assay with Aromatase (Homo sapiens)) was “inactive” throughout. For the same compound, the compound was called inactive in assay [3].
For `O=Nc1ccc(O)cc1`, the Potency result in assay [1], in [2], in assay [4], in [5], in assay [6] and in [7] was “inactive” each time. Further, the Potency result (in assay [8]; in assay [9]; with Aromatase (Homo sapiens)) was “inactive” each time. Further, in assay [3], the outcome was inactive.
Turning to `CCOC(=O)[C@H](CCc1ccccc1)N[C@@H](C)C(=O)N1Cc2ccccc2C[C@H]1C(=O)O`, the Potency entry in assay [1], in [2], in [4], in [5], in assay [6] and in assay [7] was “inactive” in each case. Also, the Potency result (in [8]; in [9]; with Aromatase (Homo sapiens)) was “inactive” throughout. Further, the result in assay [3] was inactive.
For the compound `CC[Si](OC(C)=O)(OC(C)=O)OC(C)=O`, the Potency result in [1], in [2], in assay [4], in [5], in assay [6] and in assay [7] was “inactive” throughout. Further, the Potency result (in [8]; in assay [9]; in the assay with Aromatase (Homo sapiens)) was “inactive” each time. Besides, in assay [3], the outcome was inactive.
As to `Cc1cc(O)cc(C)c1Cl`, the Potency entry (in assay [1]; in assay [2]; in assay [5]; in assay [9]; with Aromatase (Homo sapiens)) was “inactive” in each case. Moreover, in [3], the compound was classed as inactive.
With `C=C(C)C(=O)OCCCCCC`, the Potency result in assay [1], in assay [2], in [4], in [5], in [6] and in assay [7] was “inactive” throughout. Also, the Potency entry (in [8]; in assay [9]; with Aromatase (Homo sapiens)) was “inactive” throughout. Also, in assay [3], the compound was classed as inactive.
With `Clc1ccc(Cl)c(Cl)c1Cl`, the Potency result (in [1]; in assay [2]; in assay [5]; in assay [9]; with Aromatase (Homo sapiens)) was “inactive” in each case. For the same compound, the compound was classed as inactive in assay [3].
Take `CN(C)c1cccc(O)c1`: the Potency result (in assay [1]; in assay [2]; in assay [5]; in assay [9]; with Aromatase (Homo sapiens)) was “inactive” each time. Moreover, the call in assay [3] was inactive.
Consider `O=S(=O)(O)c1cc(S(=O)(=O)O)c2c(N=Nc3ccccc3)c(O)ccc2c1`, for which the Potency entry in [2], in assay [4], in assay [5], in assay [6], in assay [7] and in assay [8] was “inactive” each time. In the assay with Aromatase (Homo sapiens), the Potency entry was “inactive”. Also, the compound was called inactive in assay [3]. Besides, in assay [9], the Potency was 27.4 µM (active) and 30.6 µM (active).
As for `C=CC(=O)OCCCCCCCC(C)C`, the Potency result in assay [2], in assay [4], in [5], in [6], in [7] and in assay [8] was “inactive” each time. Also, the Potency result (in assay [9]; with Aromatase (Homo sapiens)) was “inactive” each time. Moreover, the call in assay [3] was inactive.
Take `CC(C)(C)C1CCC(O)CC1` (configuration not stated): the Potency result in assay [2], in assay [4], in [5], in assay [6], in assay [7] and in assay [8] was “inactive” each time. In addition, the Potency result (in [9]; with Aromatase (Homo sapiens)) was “inactive” in each case. Further, the outcome in [3] was inactive.
Regarding `CCCCCCOC(C)=O`, the Potency entry in [1], in assay [4], in assay [5], in assay [6], in [7] and in assay [8] was “inactive” throughout. Also, the Potency entry (in [9]; with Aromatase (Homo sapiens)) was “inactive” in each case.
Consider `O=C1O[C@H](CO)[C@@H](O)[C@H](O)[C@H]1O`, for which the Potency entry in assay [1], in assay [4], in assay [5], in assay [6], in [7] and in [8] was “inactive” in each case. Besides, the Potency result (in assay [9]; with Aromatase (Homo sapiens)) was “inactive” in each case.
As to `OCC#CCO`, the Potency entry (in assay [1]; in assay [9]; with Aromatase (Homo sapiens)) was “inactive” each time. Besides, the call in [3] was inactive.
